Screens as filed in PubChem.
An excerpt weighted towards active compounds, which were near 4.9% of everything screened.
UCHL1 block = inhibitors of human UCHL1 deubiquitinase; P09936; purified UCHL1, Ub-rhodamine cleavage fluorescence; inhibition, % at 20 µM; actives 0.2% (n = 47,000); AID 1645859
OTUD3 inh = blocks human OTUD3 ubiquitin-rhodamine cleavage. purified OTUD3, Ub-rhodamine fluorescence, 2 h. inhibition, % at 25 µM. actives 0.7% (n = 47,000)
USP7 inh = inhibitors of human USP7 deubiquitinase; actives 0.3% (n = 47,000); purified USP7, Ub-rhodamine cleavage fluorescence; Q93009; inhibition, % at 20 µM
USP10 inh = inhibitors of human USP10 deubiquitinase | Q14694 | purified USP10, Ub-rhodamine fluorescence, 60 min | inhibition, % at 20 µM | actives 1.1% (n = 47,000) | AID 1645856
USP8 block = blocks human USP8 ubiquitin-rhodamine cleavage. AID 1645853. actives 4.2% (n = 47,000). inhibition, % at 20 µM. P40818. purified USP8, Ub-rhodamine cleavage fluorescence, 30 min
Hits are given with their value; n = inactive; x = not tested or not shown. Rule as the data show it: active = inhibition above about 30%; inactive = the rest.

SMILES	UCHL1 block	OTUD3 inh	USP7 inh	USP10 inh	USP8 block
Cc1ccc(F)c2c(=O)c3c([nH]c12)CCN(CC(=O)Nc1cccc(F)c1)C3	n	n	n	n	n
CCN1C(=O)Cc2cc(NS(=O)(=O)c3cc(C)ccc3OC)ccc21	n	n	n	n	n
O=S(=O)(c1cccc2cccnc12)N1CCN(c2ccc(F)cc2)CC1	n	n	n	n	56
O=C(CCc1nc2ccccc2s1)Nc1ccc(N2CCOCC2)cc1	n	n	n	n	n
COC(=O)c1ccc2c(=O)n(CCCCCC(=O)NCCC3=CCCCC3)c(=O)[nH]c2c1	n	n	n	n	n
CCCCOc1ccccc1C(=O)Nc1ccc(OCC)c2ncccc12	n	n	n	n	44
Cn1cc(CN[C@H]2[C@H](O)[C@H](O)C[C@@H]2c2ccccc2)cn1	n	n	n	n	n
COCCCN1CCS(=O)(=O)c2c(Cl)c(F)nc(Oc3ccc(C#N)cc3)c21	n	n	x	n	91
O=C(Cc1ccc(S(=O)(=O)N2CCOCC2)s1)NCc1cccc(Cl)c1	n	n	n	n	40
O=C(Nc1ccccc1F)c1cncc(NS(=O)(=O)c2ccccc2)c1	n	n	n	n	n
O=C(Nc1ccc2c(c1)OCO2)c1c2c(nc3ccccc13)CCN(Cc1ccccc1)C2	n	n	n	n	n
COc1cc(NC(=O)Cn2c(=O)n(-c3ccc(CC(=O)NCc4ccco4)cc3)c(=O)c3ccccc32)cc(OC)c1	n	n	n	n	n
COCCN1C(=O)c2ccccc2C(C(=O)Nc2ccc(NC(C)=O)cc2)C12CCCCC2 (stereo unspecified)	n	n	n	n	n
Cc1ccc(-c2noc(CNc3ccc(Oc4ccccc4)cc3)n2)cc1	n	n	n	n	79
CCCCCCCCC/C=C/C(=O)CCc1c(O)c(C=O)c2c(c1O)C(=O)OC2O (stereo unspecified)	86.3	74.6	86.7	45.4	31.4
O=C(CN1c2ccccc2S(=O)(=O)c2ccccc21)Nc1ccc(F)cc1	n	n	n	n	n
CCN(CC)S(=O)(=O)c1cccc(-c2nnc(SCC(=O)Nc3cccc(C(C)=O)c3)n2-c2ccccc2)c1	n	n	n	n	n
COc1ccc(-c2nnc(SCC(=O)Nc3ccc4[nH]c(=O)[nH]c4c3)n2C)cc1	n	n	n	n	38
c1coc(-c2nc3ccccc3n2CCC2CCCCC2)c1	n	n	n	n	68
COc1cc(NC(=O)Cc2ccc3c(c2)OCCO3)c(OC)cc1Cl	n	n	n	n	49
O=C(NCc1ccco1)c1ccc2c(=O)n(Cc3ccco3)c(=O)[nH]c2c1	n	n	n	n	n
O=C(CCC(=O)c1ccc(F)cc1)Nc1cccc(S(=O)(=O)Nc2cccc(Cl)c2)c1	n	n	n	32	n
COc1ccc(CCn2c(=O)[nH]c3cc(C(=O)NCc4ccco4)ccc3c2=O)cc1OC	n	n	n	n	42
Cc1ccc(-c2cnc(C3CC3)o2)cc1S(=O)(=O)Nc1ccc(F)c(Cl)c1	n	n	n	39	n
CCN1C(=O)C2CN(C(=O)c3cc(-c4ccncc4)nc4ccccc34)CCN2C1=O (stereo unspecified)	n	n	n	n	n
SMILES	UCHL1 block	OTUD3 inh	USP7 inh	USP10 inh	USP8 block
Cc1cccc(NC(=O)Cn2cc(C(=O)N3CCOCC3)c(=O)c3ccc(C)nc32)c1	n	n	n	n	35
Cc1cc(C)nc(NCCC(=O)N2CCC3(CC=CCOC3)CC2)n1	n	n	n	n	n
COc1ccc(C(O)c2ncc(-c3ccccc3)[nH]2)cc1OC (stereo unspecified)	n	n	n	n	n
O=S(=O)(C1CCCCC1)N1CC(c2nc(-c3cccnc3)no2)C1	n	n	n	n	n
O=C(Cn1c(=O)c2ccccc2n(CC(=O)Nc2ccc(Br)cc2)c1=O)NCc1ccco1	n	n	n	n	44
O=C(Cc1ccc(Cl)c(Cl)c1)Nc1cccc2ncccc12	n	n	n	n	n
Cc1ccc(Cl)cc1NC(=O)c1ccc(N(C)C)cc1	n	n	n	n	n
O=c1c2cc(Br)ccc2[nH]c(=S)n1Cc1cccnc1	n	n	n	31.7	87.8
CC(c1nc(-c2ccc(Cl)cc2)no1)N1CCN(C(=O)c2ccc(F)c(F)c2)CC1 (stereo unspecified)	n	n	n	n	n
COc1ccccc1Nc1ncc(C(=O)N(C)Cc2ccccc2)c2ccccc12	n	n	n	n	69
CC(C)c1noc(-c2ccn3c(CC(=O)Nc4ccccc4)nnc3c2)n1	n	n	n	n	40
CCc1ccc(NC(=O)CSc2nc3nccnc3c(=O)n2Cc2ccc(F)cc2)cc1	n	n	n	n	44
O=S(=O)(c1cccc(F)c1)N1CCc2nc3ccccc3n2CC1	n	n	n	n	n
COc1ccc(-n2cc(C(=O)NCCc3ccc(F)cc3)nn2)cc1	n	n	n	n	37.5
O=C(Nc1ccc(OC(F)(F)F)cc1)NC1Cc2ccccc2C1	n	n	n	n	42
COC(=O)c1cc2c(ccn2C)n1Cc1ccccc1OC	n	n	n	n	70
O=C(NCc1ccnc(C2CCCOC2)n1)C1CCCCC1 (stereo unspecified)	n	n	n	n	n
COCCN(C(=O)Cc1ccccc1)c1nc(-c2ccc(OC)cc2)cs1	n	n	n	n	n
CC(=O)c1cccc(NC(=O)C(C)OC(=O)c2cc3ccccc3[nH]2)c1 (stereo unspecified)	n	33	n	n	n
O=C(CCCCn1c(=O)c2ccccc2n(Cc2ccccc2F)c1=O)NCCc1ccccc1	n	n	n	n	n
CCc1ccc(NC(=O)Cn2c(=O)n(-c3ccc(CC(=O)NCc4ccco4)cc3)c(=O)c3ccccc32)cc1	n	n	n	n	n
O=C(Cn1c(=O)c2ccccc2n(CC(=O)Nc2cc(Cl)cc(Cl)c2)c1=O)NCc1ccco1	n	n	n	35	50
CCc1cccc(NC(=O)CSC2=NS(=O)(=O)c3ccccc3N2CC)c1	n	n	n	n	n
Cc1ccc(NCc2cc3c(-c4cccc(F)c4)nn(-c4ccccc4)c3[nH]c2=O)cc1C	n	n	51.3	36.1	36.8
COc1ccc(Cl)cc1NC(=O)COC(=O)c1cc2ccccc2oc1=O	n	n	n	n	70
SMILES	UCHL1 block	OTUD3 inh	USP7 inh	USP10 inh	USP8 block
Cc1ccc(N2CCN(C3=NC(C(=O)Nc4ccccc4)CC(=O)N3)CC2)cc1 (stereo unspecified)	n	n	n	n	38.7
O=C(Cn1c(=O)n(Cc2ccc3c(c2)OCO3)c(=O)c2ccccc21)c1ccccc1	n	n	n	n	36
CCn1c(=O)c2ccccc2n(Cc2nc(-c3ccc(OC)cc3)no2)c1=O	n	n	n	n	n
O=C(Nc1ccc2ccccc2n1)c1ccccc1Cl	n	n	n	n	n
Cc1noc(C2CN(C(=O)c3ccc(C)o3)Cc3ccnn3C2)n1 (stereo unspecified)	n	n	n	n	n
Cc1nc(C2CCCN2C(=O)c2ccccn2)nc2c1CC(=O)N2CCc1ccccc1F (stereo unspecified)	n	n	n	n	61
